The source made the active and inactive calls. No rule for the calls is given here.

The test can be described thus: inhibition of 3D7 malaria parasite growth – strain 3D7 (AID 2306).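 Also: 0% = DMSO wells and 100% = chloroquine plus artemisinin control wells.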 As to conditions: P. falciparum 3D7 erythrocytic growth, LDH absorbance, 72 h; at 2 µM; active compounds read high.
On to `O=C(NCCCCCN1CCC(c2c[nH]c3ccccc23)CC1)c1ccc(Cl)c(Cl)c1`, for which the growth inhibition was 85% (active).
Next, `COc1cc(Cc2cnc(N)nc2N)cc(OCCCCCC(N)=O)c1OC`: 90% (active); `O=C(/C=C/c1ccc(C(F)(F)F)cc1)NCCCCCN1CCN(C(=O)Nc2ccc(F)c(Cl)c2)CC1`: 89% (active); `O=C(NC1CC1)c1ccc(N2CCC(COc3cccc(F)c3)CC2)nc1`: 89% (active).
Next, `O=C(Nc1cccc(CN2CCCN(Cc3ncc[nH]3)CC2)c1)c1cc2ccccc2s1`: 99% (active); `O=c1cc(NCCCNCc2cc3c(Cl)cc(Cl)cc3[nH]2)[nH]c2ccccc12`: 101% (active); `COc1ccc(CNCc2ccc(-c3cccc(-c4nc5c(C)cccc5[nH]4)c3)cc2)cc1`: 102% (active).
Regarding `CN(C)Cc1cccc(CNC(=O)c2sccc2OCc2ccc(Cl)cc2)c1`, the growth inhibition was 90% (active).
As for `COc1cc2nc(SCC(C)C)n(CCCn3ccnc3)c(=N)c2cc1OC`, the growth inhibition is 99% (active).
For `CCOc1ccc2nc(C)cc(NN=Cc3cccc(F)c3)c2c1`, the growth inhibition was 100% (active).
With `O=C(NC1CC1)c1ccc(N2CCC(Cc3ccccc3)CC2)c([N+](=O)[O-])c1`, the growth inhibition was 96% (active).
Next, `O=S(=O)(ON=C1CCc2ccccc21)c1ccc(Cl)cc1`: 100% (active).
Take `CCc1cn2c3c(cc(C(=O)N[C@@H](Cc4cccc(F)c4)[C@H](O)CNC4CCOCC4)cc13)N(C)S(=O)(=O)CC2`: the growth inhibition is 97% (active).
Regarding `COc1ccc(Cl)cc1NC(=O)C(C)Nc1ccc(-c2ccccc2)cc1` (stereo not given), the growth inhibition was 91% (active).
In the case of `CC(Cc1ccc(OCCCCOc2ccccc2)cc1)NCCc1ccc(Oc2ccccc2)cc1` (stereo not given), the growth inhibition is 89% (active).
In the case of `OCCN1CCN(Cc2ccc(-c3cccc(-c4nc5ccc(C(F)(F)F)cc5[nH]4)c3)cc2)CC1`, the growth inhibition was 99% (active).
Turning to `CCN(CC)CCN(Cc1ccc(-c2ccc(C(F)(F)F)cc2)cc1)C(=O)Cn1cc(CCCCc2cccc(F)c2F)c(=O)c2ccccc21`, the growth inhibition is 90% (active).
For `O=c1c(NCCCN(Cc2ccc(F)cc2)c2ccccn2)c(NCc2cccnc2)c1=O`, the growth inhibition is 101% (active).
Consider `COc1ccc(-c2ccc(NC(=O)c3ccc(F)cc3)cc2)cc1CN1CCCN(C)CC1`, for which the growth inhibition was 98% (active).
Next, `O=C(Nc1cncc(NC(=O)c2ccc(Cl)c(Cl)c2)c1)c1ccc(Cl)c(Cl)c1`: 101% (active); `CCn1cnc2c(Nc3cccc([N+](=O)[O-])c3)nc(N3CCC(N4CCCCC4)CC3)nc21`: 98% (active); `NC1CCN(c2nc(NCCCc3ccc(O)cc3)nc(NCc3ccccc3-c3ccc(C(F)(F)F)cc3)n2)CC1`: 101% (active).
Then `CC(C)CNC(=O)c1cncc(-c2cccc(CNC3Cc4ccccc4C3)c2)c1`, with 100% (active); and `CC(C)COc1ccc(Cl)cc1Cc1nc(-c2nc3nc(N4CCN(C)CC4)ccc3[nH]2)cs1`, with 99% (active).
`COc1cc(OC)cc(C(=O)Nc2nc(-c3ccccn3)cs2)c1`: the growth inhibition is 97% (active).
Next, `O=C(Nc1ccccc1)Nc1ccc(-c2cccc(-c3nc4ccc(C(F)(F)F)cc4[nH]3)c2)cc1`: 101% (active); `CN(CCCCCN1CCC(NC(=O)Nc2ccc(Oc3ccccc3)cc2)C1)C(=O)/C=C/c1ccc(Cl)c(Cl)c1` (stereo not given): 98% (active).
Next, `CCCCNCc1ccc(-c2nc(CN(C(=O)Nc3cc([N+](=O)[O-])ccc3F)C3Cc4ccccc4C3)cs2)cc1`: 87% (active); `Cc1cc(NC(=O)Nc2ccc3nccc(N4CCN(C)CC4)c3c2)ccc1Br`: 101% (active).
Next, `CS(=O)(=O)c1cccc(-c2cnc(N)c3cc(-c4cccc(F)c4)ccc23)c1`: 97% (active); `CC(C)Cn1c(Sc2ccc(C#N)c([N+](=O)[O-])c2)nnc1-c1ccccc1Cl`: 93% (active); `Cc1cc(C(=O)Nc2nc(-c3ccccn3)nc3ccsc23)no1`: 98% (active).
Turning to `Cc1cc(N(CCO)CCCN2CCCCC2)nc(Nc2ccc(Cl)cc2)n1`, the growth inhibition is 100% (active).
Then `Cc1cccc(Cl)c1Nc1nnc(-c2cccc(C(=O)NC[C@@H]3CC[C@H]4C[C@@H]3C4(C)C)c2)o1`, with 85% (active).
Take `C=CCOC(=O)N1CCC(CNCc2cccc(-c3cccc(-c4nc5c(C)cccc5[nH]4)c3)c2)C1` (stereo not given): the growth inhibition was 102% (active).
Then `CCC1CCCCN1S(=O)(=O)c1ccc(NC(=O)c2cc(C)on2)cc1` (stereo not given), with 86% (active).
Turning to `COc1ccc(-c2ccc(S(=O)(=O)Nc3cc4c(cc3OC(C)C)CCNCC4)cc2)cc1`, the growth inhibition was 86% (active).
Then `Cc1cccc(C(=O)Nc2ccnc(N3CCC(N(C)Cc4cccc(O)c4)CC3)c2)c1`, with 95% (active).
As for `CN1CCC(C(=O)Nc2cccc(-c3cccc(-c4nc5ccc(F)cc5[nH]4)c3)c2)CC1`, the growth inhibition is 101% (active).
Then `Cc1cnc(Nc2ccccc2)nc1N[C@@H](CCCN)C(=O)Nc1ccccc1`, with 101% (active).

(Values after PubChem BioAssay.)
